Screens: PubChem, The Scripps Research Institute Molecular Screening Center
FBW7 act: FBW7 E3 ligase activators, primary screen, biochemical, AlphaScreen, human | normalized activity (activation), % at 26.1 µM | AlphaScreen FBW7–phospho-cyclin E peptide binding, activator screen | hit rate 0.13% among 650,000; in the data active = normalized activity above about 1.9%;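 note: purified mutant Fbw7 with reduced substrate affinity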
Target sequence (Q969H0 whole entry, looked up): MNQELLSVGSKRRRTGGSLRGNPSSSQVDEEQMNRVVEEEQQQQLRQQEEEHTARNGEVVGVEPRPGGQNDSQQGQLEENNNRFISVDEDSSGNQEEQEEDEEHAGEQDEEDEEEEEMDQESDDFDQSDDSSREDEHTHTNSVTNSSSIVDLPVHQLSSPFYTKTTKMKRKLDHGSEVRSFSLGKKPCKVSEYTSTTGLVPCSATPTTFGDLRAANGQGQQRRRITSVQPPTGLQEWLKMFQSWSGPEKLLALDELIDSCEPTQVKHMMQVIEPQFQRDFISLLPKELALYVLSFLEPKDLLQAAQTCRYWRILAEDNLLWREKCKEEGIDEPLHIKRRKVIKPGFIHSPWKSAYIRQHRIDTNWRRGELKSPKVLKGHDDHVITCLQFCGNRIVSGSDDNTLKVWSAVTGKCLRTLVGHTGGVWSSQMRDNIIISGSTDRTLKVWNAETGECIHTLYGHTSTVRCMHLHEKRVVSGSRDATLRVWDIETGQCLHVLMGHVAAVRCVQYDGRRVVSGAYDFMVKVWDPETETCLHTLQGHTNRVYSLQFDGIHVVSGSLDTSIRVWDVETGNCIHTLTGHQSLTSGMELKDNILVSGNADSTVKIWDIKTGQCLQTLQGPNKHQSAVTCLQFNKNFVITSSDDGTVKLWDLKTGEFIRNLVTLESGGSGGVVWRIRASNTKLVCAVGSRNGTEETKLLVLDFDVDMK
GPR151 activ: activators of human GPR151, primary screen, cell-based, PathHunter beta-arrestin, luminescence; activation, % at 11.2 µM; hit rate 1% among 650,000; AID 1508602, 2020; PathHunter beta-arrestin GPR151 cells; G-protein coupled receptor 151 (Homo sapiens), Q8TDV0; in the data active = activation above about 4.9%
MITF inh: MITF inhibitors, primary screen, biochemical, AlphaScreen, human. Microphthalmia-associated transcription factor (Homo sapiens), O75030. AlphaScreen MITF homodimerization, bead proximity signal. inhibition, % at 2.6 µM. hit rate 0.91% among 650,000. AID 1259374, 2018; in the data active = inhibition above about 50%
TEAD-YAP inh: TEAD-YAP interaction inhibition, primary screen, TEAD-YAP interaction inhibitor project, luminescence, HEK-TIYL cells; TEAD-Gal4/YAP UAS-luciferase luminescence; inhibition, % at 9.12 µM; hit rate 1.4% among 640,000; in the data active = inhibition above about 32%
Numbers stand for hits; – = inactive. Most compounds without a hit are left out; they make up all but 3.5% or so of the library.

SMILES | FBW7 act | GPR151 activ | MITF inh | TEAD-YAP inh
CCC(CO)Nc1ccc2ncc(-c3cncc(OC)c3)n2n1 (stereo not given) | – | – | – | 54
NC(=O)c1ccc(-c2nc(NCCc3ccc(O)cc3)c3ncn(C4CCCCC4)c3n2)cc1 | – | – | – | 44
COc1cc2c(cc1OC)C(c1cccs1)N(C(=O)c1cccnc1)CC2 (stereo not given) | – | – | – | 46
O=C(CSc1nc2ccccc2[nH]1)Nc1cc(Cl)ccc1O | – | – | – | 33.2
Cc1nn(C2CCS(=O)(=O)C2)c(Cl)c1/C=C/c1nc2ccccc2s1 (stereo not given) | – | – | – | 95
CCOC(=O)N1CCN(c2cc(N3CCCC3)c(F)cc2[N+](=O)[O-])CC1 | – | – | – | –
Fc1ccc(C2C=C(c3ccc(Cl)cc3)Nc3nnnn32)cc1 (stereo not given) | – | – | – | –
COc1ccc(-c2c3cc(O)c(=O)cc-3oc3cc(O)c(O)cc23)cc1C | – | – | 109 | –
COCCN(C(=S)Nc1ccccc1C)C1CCN(C(C)C)CC1 | – | – | – | –
COc1ccccc1NC(=O)c1cnc(N2CCN(c3ncccn3)CC2)c2ccccc12 | – | – | – | 60.3
O=C(Nc1ccc2ccccc2c1)N1CCN(c2ccc([N+](=O)[O-])cc2)CC1 | – | – | – | –
Cc1ccc(/C=N/NC(=O)c2cc(-c3ccccc3)n[nH]2)cc1 | – | – | – | –
O=C(Nc1nc(-c2cccs2)cs1)c1ccc(Br)cc1 | – | – | – | –
COc1cc(CN2CCN(S(=O)(=O)c3ccc(NC(C)=O)cc3)CC2)ccc1OCc1ccccc1 | – | – | – | –
COC(=O)C1=C(N)OC2=C(C(=O)CC(c3ccccc3)C2)C1c1ccccc1C (stereo not given) | – | – | – | –
CCOc1ccc(-c2nnc(SCC(N)=O)n2-c2ccccc2)cc1 | – | – | – | –
Oc1c(C(Nc2ccccn2)c2ccccc2F)ccc2cccnc12 (stereo not given) | – | – | – | 84
O=c1[nH]c2ccc(N=Cc3ccc(O)c(O)c3O)cc2[nH]1 | – | – | 67.7 | –
CCC(=O)Nc1ccc(C(=O)N/N=C/c2ccc(O)cc2O)cc1 | – | – | – | –
c1csc(C(c2nnnn2C2CCCCC2)N2CCN3CCCC3C2)c1 (stereo not given) | – | – | – | 62
CNC(=O)c1ccccc1Nc1nc(Nc2ccc(N3CCOCC3)c(F)c2)ncc1Cl | – | – | – | 63.0
O=C(Nc1ccc(-c2nc3ccc(NC(=O)c4ccccc4)cc3[nH]2)cc1)c1ccccc1 | – | – | – | –
CC1(C)Cc2ccccc2-c2[nH][nH]c(=O)c21 | – | – | – | 37
Cc1c(C)n(C(=O)CN2CCN(c3ccccn3)CC2)c2ccccc12 | – | – | – | –
COc1ccccc1-n1c(=O)[nH]c2c(C(N)=O)nc(-c3cccc(F)c3)nc21 | – | – | – | –
SMILES | FBW7 act | GPR151 activ | MITF inh | TEAD-YAP inh
O=C1CC(N2CCCCC2)C(=O)N1c1cc(Cl)cc(Cl)c1 (stereo not given) | – | – | – | 46.4
O=C(Nc1ccc(Oc2ccccc2)cc1)c1ccc(F)c(S(=O)(=O)NC2CCCCCC2)c1 | – | – | – | 50
Cc1c(C#N)c(NC(=O)CCl)n(Cc2ccco2)c1C | – | – | – | 32.1
Cn1c(-c2ccccc2)cnc1NC(=O)c1ccccc1 | – | – | – | 57
CC(OC(=O)CN1C(=O)C2CCCCC2C1=O)C(=O)NC(N)=O (stereo not given) | – | – | – | –
COC(=O)C(C)N1C(=O)S/C(=C/c2cc(C)n(-c3ccccn3)c2C)C1=O (stereo not given) | – | – | – | 42.6
CCn1ccnc1N1CCN(CC(=O)NCc2ccccc2)CC1 | – | – | – | –
Nc1ccc2oc(-c3ccccc3Cl)nc2c1 | – | – | – | 42
Cc1nc2ccccc2n1CC(O)COc1ccc(C(C)C)cc1 (stereo not given) | – | – | – | 48.5
O=c1[nH]c2ccccc2cc1CNCCO | – | – | – | –
CCn1c(C)[n+](CC)c2ccc(S(=O)(=O)C(F)F)cc21 | – | – | – | –
COc1cc(-c2cnc3c(NCc4ccncc4)nccn23)cc(OC)c1OC | – | – | – | –
CCC(C)Nc1nc(-c2c[nH]c3ccccc23)cs1 (stereo not given) | 3.9 | – | – | –
S=c1[nH]n2c(-c3ccccc3)nnc2n1-c1ccccc1 | – | – | – | –
COC(=O)c1ccc2c(c1)C1C=CCC1C(c1ccc([N+](=O)[O-])cc1)N2 (stereo not given) | – | – | – | –
CCN1C(=O)/C(=C\c2cc(C)n(-c3ccccc3F)c2C)C(C(=O)OC)=C1C | – | – | – | 37.9
Oc1ccc(CNc2ccc(Cl)cn2)c2cccnc12 | – | – | – | 54
CN1C(=O)C(CC(=O)Nc2ccc(F)cc2)N(NC(=O)c2ccc(Cl)cc2)C1=S (stereo not given) | – | – | – | –
COc1ccc(CCn2c(C)cc(C(=O)CCl)c2C)cc1 | – | – | – | 40
O=C(NNc1ccc(C(F)(F)F)cc1[N+](=O)[O-])C(F)(F)F | 2.5 | – | – | –
CC(=O)c1ccc2c(c1)[C@@H]1C=CC[C@@H]1[C@H](c1ccncc1)N2 | – | – | – | –
Nc1ccc2nc(NC(=O)c3ccc(Cl)cc3Cl)sc2c1 | – | – | – | 70
Cc1csc(NC(=O)CN2CCC(c3ccncc3)CC2)n1 | – | – | – | 45
c1ccc(Nc2nc(-c3ccc(N4CCOCC4)nc3)nc3c2ncn3-c2ccccc2)cc1 | – | – | – | –
Oc1ccc(/C=N/Nc2nc3ccccc3[nH]2)c(O)c1O | – | – | – | –
SMILES | FBW7 act | GPR151 activ | MITF inh | TEAD-YAP inh
COc1ccc(C)cc1NCC(O)Cn1nnnc1-c1ccccc1 (stereo not given) | – | – | – | –
COc1ccccc1NC(=O)c1cc(S(=O)(=O)N2CCC(C)CC2)ccc1F | – | – | – | –
Cn1nc(CC(=O)Nc2ccc(Cl)cc2)c2ccccc2c1=O | – | – | – | 39
CCn1c(=O)cc(SCC(=O)NC(C)C)c2ccccc21 | – | – | – | –
O=C(NNc1ccc([N+](=O)[O-])cc1[N+](=O)[O-])c1ccccc1 | – | – | – | 73
NC(=O)c1c(NC(=O)c2cc3ccccc3o2)sc2c1CCCC2 | – | – | – | 46
Cc1nc2ccccn2c1C(=O)Nc1ccc(CC(=O)NCc2cccs2)cc1 | – | – | – | 55
O=C(OCC(=O)c1c[nH]c2ccccc12)c1ccccc1NCc1ccco1 | – | – | – | –
Cc1ccccc1CN(C)CCc1ccccn1 | – | – | – | –
CCOc1ccc(-n2c(=O)c3sccc3n(CC(=O)NCCc3ccccc3)c2=O)cc1 | – | – | – | –
CCC(C)NC(=O)c1cccc(N2CCCC2=O)c1 (stereo not given) | – | – | – | –
